# BAZ2B inh = blocks human BAZ2B; AlphaScreen BAZ2B-H3K14Ac peptide displacement; Potency, µM (titrated, usually from 114 µM), for inactives: at the top dose activity change, negative = inhibition, usual class: inhibitors; actives 4.4% (n = 360,000); Q9UIF8; AID 504333; note: % is set by controls: 0 for no effect and ±100 for the full control effect; nearly all actives have a fitted effect of over 60% in size
# Target sequence (Q9UIF8 whole entry, looked up): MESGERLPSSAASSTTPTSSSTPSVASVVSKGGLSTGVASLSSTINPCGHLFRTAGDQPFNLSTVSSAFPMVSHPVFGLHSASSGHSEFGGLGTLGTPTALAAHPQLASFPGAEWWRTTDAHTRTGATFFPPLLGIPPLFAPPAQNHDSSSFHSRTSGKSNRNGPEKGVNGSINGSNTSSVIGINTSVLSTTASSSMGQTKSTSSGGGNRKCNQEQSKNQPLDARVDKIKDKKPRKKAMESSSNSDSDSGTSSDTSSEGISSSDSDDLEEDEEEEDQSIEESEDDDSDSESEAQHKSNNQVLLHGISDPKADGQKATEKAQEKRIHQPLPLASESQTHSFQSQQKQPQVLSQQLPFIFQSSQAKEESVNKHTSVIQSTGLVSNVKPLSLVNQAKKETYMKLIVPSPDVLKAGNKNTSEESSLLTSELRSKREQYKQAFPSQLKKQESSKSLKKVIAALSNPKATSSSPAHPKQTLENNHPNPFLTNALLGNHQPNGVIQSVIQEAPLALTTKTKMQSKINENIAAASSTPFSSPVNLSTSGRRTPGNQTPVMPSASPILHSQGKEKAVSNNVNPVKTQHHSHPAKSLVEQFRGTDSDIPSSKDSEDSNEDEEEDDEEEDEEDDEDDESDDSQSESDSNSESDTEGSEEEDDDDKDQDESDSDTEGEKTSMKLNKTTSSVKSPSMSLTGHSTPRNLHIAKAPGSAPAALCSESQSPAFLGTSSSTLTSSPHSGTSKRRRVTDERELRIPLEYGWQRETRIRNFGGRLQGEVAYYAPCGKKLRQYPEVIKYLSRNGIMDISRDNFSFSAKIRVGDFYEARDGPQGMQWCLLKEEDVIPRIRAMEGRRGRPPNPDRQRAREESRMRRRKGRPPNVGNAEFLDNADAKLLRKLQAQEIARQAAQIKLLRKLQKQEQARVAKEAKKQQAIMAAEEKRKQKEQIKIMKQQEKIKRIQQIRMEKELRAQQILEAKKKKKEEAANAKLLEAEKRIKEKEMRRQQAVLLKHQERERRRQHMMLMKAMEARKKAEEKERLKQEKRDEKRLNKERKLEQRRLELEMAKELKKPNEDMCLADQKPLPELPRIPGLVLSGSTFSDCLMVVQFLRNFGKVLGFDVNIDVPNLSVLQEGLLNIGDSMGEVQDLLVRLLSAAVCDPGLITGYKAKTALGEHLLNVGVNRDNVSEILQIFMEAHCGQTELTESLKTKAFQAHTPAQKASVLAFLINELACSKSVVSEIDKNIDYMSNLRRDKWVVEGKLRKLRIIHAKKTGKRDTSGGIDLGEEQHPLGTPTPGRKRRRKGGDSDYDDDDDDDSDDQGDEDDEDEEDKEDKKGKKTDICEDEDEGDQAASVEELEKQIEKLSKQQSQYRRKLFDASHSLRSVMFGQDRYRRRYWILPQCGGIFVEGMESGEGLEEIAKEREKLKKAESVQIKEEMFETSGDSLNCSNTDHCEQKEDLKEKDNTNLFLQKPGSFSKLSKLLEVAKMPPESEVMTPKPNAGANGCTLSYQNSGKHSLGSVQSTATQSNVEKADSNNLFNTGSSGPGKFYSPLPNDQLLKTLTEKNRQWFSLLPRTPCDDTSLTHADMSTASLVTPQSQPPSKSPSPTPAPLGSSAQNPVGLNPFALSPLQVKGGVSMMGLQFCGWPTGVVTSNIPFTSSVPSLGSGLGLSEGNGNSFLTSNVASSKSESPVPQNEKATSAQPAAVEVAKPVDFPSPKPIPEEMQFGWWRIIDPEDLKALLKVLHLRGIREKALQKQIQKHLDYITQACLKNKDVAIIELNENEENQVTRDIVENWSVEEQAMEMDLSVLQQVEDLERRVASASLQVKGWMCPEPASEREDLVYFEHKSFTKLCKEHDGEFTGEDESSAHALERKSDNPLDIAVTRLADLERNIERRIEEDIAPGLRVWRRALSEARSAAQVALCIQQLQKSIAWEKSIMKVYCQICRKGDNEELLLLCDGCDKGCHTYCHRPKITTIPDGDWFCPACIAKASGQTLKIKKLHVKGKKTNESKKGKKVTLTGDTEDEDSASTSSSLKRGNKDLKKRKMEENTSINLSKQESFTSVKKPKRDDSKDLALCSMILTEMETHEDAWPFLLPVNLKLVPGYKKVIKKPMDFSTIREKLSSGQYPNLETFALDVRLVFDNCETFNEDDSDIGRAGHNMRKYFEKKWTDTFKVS
#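 Inhibition is scored as reduced AlphaScreen emission. The BAZ2B/b-H3(5-23)K14Ac complex (50 nM each) in PBS pH 7.4, 0.01% Tween-20 meets compound (up to 110 uM) for 30 min at RT before bead addition.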
# JMJD2A Tudor inh = inhibitors of human JMJD2A Tudor domain | AlphaScreen JMJD2A-Tudor / H3K4me3 peptide binding | Potency, µM (doses to about 114 µM), for the others: at the top dose activity change, negative = inhibition, actives largely listed as inhibitors | O75164 | actives 4.4% (n = 390,000) | AID 504339; note: % is set by controls: 0 for no effect and ±100 for the full control effect; nearly all actives have a fitted effect of over 50% in size
# HP1b chromo inh = inhibitors of HP1-beta chromodomain binding to methylated histone tails | AlphaScreen HP1-beta / biotin-H3K9me3 peptide binding | Potency, µM (series often up to 114 µM), for inactives: top-dose activity change, negative = inhibition, usual class: inhibitors | actives 0.56% (n = 390,000) | AID 540317; note: nearly all actives have a fitted effect of over 70% in size
#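 HP1-beta protein (50 nM final) preincubated 30 min at room temperature with biotinylated H3(1-18)K9me3 peptide (50 nM) in PBS pH 7.4, 0.01% Tween-20, then compound added for 30 min. AlphaScreen streptavidin donor/nickel chelate acceptor beads (10 ug/mL final), 30 min dark, luminescence read.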
# L3MBTL1 inh = L3MBTL1 (human) inhibition | AID 485360 | AlphaScreen L3MBTL1–H3K9me1 peptide binding | actives 0.66% (n = 230,000) | Q9Y468 | Potency, µM (series often up to 57.1 µM), for the others: at the highest dose activity, negative = inhibition, most hits filed as inhibitors; note: % is set by controls: 0 for no effect and ±100 for the full control effect; nearly all actives have a fitted effect of over 60% in size
#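 L3MBTL1 (50 nM) pre-complexed 30 min with biotinylated H3(1-15)K9me1 peptide (75 nM), then compounds added for 30 min at room temperature; AlphaScreen streptavidin donor/nickel chelate acceptor beads (10 ug/mL final) read after 30 min dark incubation.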
# G9a block = G9a (human) methyltransferase inhibition; actives 8.8% (n = 350,000); G9a H3K9 monomethylation, AlphaScreen, 2 h; Q96KQ7; Potency, µM (series often up to 102 µM), for inactives: top-dose activity, negative = inhibition, actives largely listed as inhibitors; AID 504332; note: % is set by controls: 0 for no effect and ±100 for the full control effect; nearly all actives have a fitted effect of over 75% in size
#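 Step 1: enzyme (final 20 nM) with compound, 15 min RT. Step 2: substrate peptide 500 nM and SAM 20 uM, 2 h RT. Step 3: anti-H3K9me1 antibody and AlphaScreen beads, 10 min, then plate read.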
# Sfp inh = blocks B. subtilis Sfp PPTase activity | Q9F4F7 | Biochemical Sfp PPTase activity, qHTS | Potency, µM, without a hit: largest response in the series, negative = inhibition, usual class: inhibitors | actives 3.5% (n = 310,000);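 note: the enzyme is Sfp with the accession as filed and its product quenches rhodamine fluorescence; 0% = enzyme reaction without inhibitor and -100% = no enzyme wells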
#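 Step 1, compound plus 15 nM Sfp-PPTase, 15 min, room temperature. Step 2, add rhodamine-CoA (5 uM) and BHQ-2-YbbR (12.5 uM). Step 3, read 525/598 nm fluorescence at 0 and 30 min.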
# Active calls of the source: *; ? = inconclusive; / = no result shown; [ ] = dose if it differs, or a comment. This is a sample that favours compounds with a hit; in the whole collection about 12% have one here. Calls come from the whole dose curve; as a rule, active = well fitted curve in the direction sought with a large enough effect; inconclusive = small, poorly fitted or top-dose-only effect, or another doubt; inactive = no such curve, though single readings can be large; an effect the other way counts as inactive or inconclusive. Potency is the fitted concentration of half-maximal effect.
SMILES,BAZ2B inh,JMJD2A Tudor inh,HP1b chromo inh,L3MBTL1 inh,G9a block,Sfp inh
COc1cccc(C2=NOC(C(=O)Nc3ccc4c(c3)OCO4)C2)c1 (stereo unspecified),-34.8%,-13.1%,30.7%,/,?,8.7%
NC(CSC(c1ccccc1)(c1ccccc1)c1cccc2ccccc12)C(=O)O (stereo unspecified),/,56.2µM*,?,/,/,/
CNC(=S)N(CCc1c(C)[nH]c2ccc(F)cc12)Cc1ccco1,?,?,-13.0%,/,70.8µM*,3.1%
N=C1/C(=C/c2cccs2)C(=O)N=C2SN=C(SCc3ccccc3)N12,?,?,-5.0%,-0.5%,-7.8%[12.7 µM],4.0%
NC(=O)C1CCCN(Cc2ccc(Cl)cc2)C1 (stereo unspecified),79.4µM*,3.16µM*,-55.6%,/,3.55µM*,-2.2%
O=C(O)/C=C/C(=O)Nc1ccc(N2CCOCC2)nc1N1CCOCC1,-21.5%,-33.8%,?,-8.8%,8.91µM*,10µM*
CSc1nc(O)c(C(c2ccc(O)cc2)c2c(O)nc(SC)[nH]c2=O)c(=O)[nH]1,?,-6.3%,?,4.6%,10µM*,50.1µM*
CCCCOC(=O)Cn1nnc2sc(-c3ccccc3)cc2c1=O,-16.3%,-14.5%,46.3%,/,9.5%[59 µM],/
CC(c1ccccc1)N1CCn2c(nc3cc(NC(=O)c4cccs4)ccc32)C1 (stereo unspecified),-2.3%,-13.4%,12.1%,/,?,4.8%
CCn1nc(C(=O)Nc2nc(-c3ccccn3)cs2)c2ccccc2c1=O,-0.2%,-28.4%,14.6%,-6.3%,-8.2%[12.7 µM],/
O=S(=O)(c1ccc2c(c1)OCCO2)C1CCC(O)CC1 (stereo unspecified),0.1%,/,/,4.7%,3.8%[12.7 µM],/
COCC(C)n1c(C)cc(C(=O)COc2ccc(N(C)S(=O)(=O)c3ccc(NC(C)=O)cc3)cc2)c1C (stereo unspecified),?,-31.5%,-11.6%,-13.0%,35.5µM*,/
Cn1c(=O)c2c(ncn2CCN(CCO)Cc2ccccc2)n(C)c1=O,4.8%,-8.1%,15.5%,1.8%,39.8µM*,5.1%
CC(=O)C1=C(S(=O)(=O)c2ccc(C)cc2)CS(=O)(=O)C1,?,22.4µM*,14.1µM*,3.9%,1.26µM*,5.62µM*
O=C(c1ccc2c3n(nc2c1)-c1ccc(Cl)cc1CO3)N1CCCCC1,-33.7%,-26.8%,21.9%,/,-21.7%[12.7 µM],56.2µM*
N#Cc1c(NC(=O)Cn2nc(C(F)(F)F)c3c2CCCC3)sc2c1CCC2,79.4µM*,?,31.6µM*,-2.9%,2.82µM*,?
O=C(/C=C/C=C/c1ccccc1)c1ccco1,?,-22.5%,-17.6%,-2.4%,50.1µM*,?
COc1ccc(-c2csc(NC3=NCCCCC3)n2)cc1,-15.7%,-8.5%,31.7%,-10.6%,-9.2%[59 µM],-16.5%
O=C1C(=O)N(CCO)C(c2ccccc2[N+](=O)[O-])/C1=C(\O)c1ccccc1 (stereo unspecified),-4.2%,?,-10.3%,/,9.6%[2.33 µM],-4.9%
COc1ccc2c(c1)cc(CNc1ccc(OC)c(OC)c1)c(=O)n2CC(=O)Nc1ccccc1C,-14.8%,-2.4%,42.6%,/,?,/
CCOC(=O)c1c(NC(=O)CSc2nnnn2-c2ccccc2)sc2c1CC(C)(C)NC2(C)C,70.8µM*,?,-5.3%,/,/,-11.0%
COc1ccc(NC(=O)C2CC(c3ccc(OC)c(OC)c3)=NO2)cc1OC (stereo unspecified),-25.5%,-21.6%,10.7%,-6.0%,?,-15.5%
COc1ccc(N2C(=O)CC(Sc3nccc(C)n3)C2=O)cc1 (stereo unspecified),-3.9%,11.3%,59.8%,4.2%,-5.7%[59 µM],-14.6%
COc1cc(C2=NOC(C(=O)Nc3ccc4c(c3)OCO4)C2)cc(OC)c1OC (stereo unspecified),-35.4%,-33.7%,10.4%,/,25.1µM*,-2.9%
CCOC(=O)c1cccc(NC(=O)CSc2ncc3c(n2)-c2ccc(Cl)cc2N(Cc2ccccc2)S3(=O)=O)c1,-9.3%,-13.3%,-5.0%,/,?,/
SMILES,BAZ2B inh,JMJD2A Tudor inh,HP1b chromo inh,L3MBTL1 inh,G9a block,Sfp inh
O=C(CSc1nc2c([nH]c3ccccc32)c(=O)n1-c1ccccc1)Nc1ccccc1C(F)(F)F,2.0%,-16.8%,21.1%[57 µM],/,13.5%[59 µM],/
O=C(CSc1n[nH]c(-c2ccncc2)n1)Nc1ccccc1Cl,7.0%,-7.5%,8.1%,2.5%,50.1µM*,/
CC(C)C[C@H](NC(=O)[C@H](CCCCN)NC(=O)[C@H](CCCNC(=N)N)NC(=O)[C@H](C)NC(=O)[C@H](CO)NC(=O)[C@H](CCCCN)NC(=O)[C@H](CCCNC(=N)N)NC(=O)[C@H](C)NC(=O)CNC(=O)[C@@H](NC(=O)[C@H](Cc1ccccc1)NC(=O)CNC(=O)CNC(=O)[C@@H](N)Cc1ccccc1)[C@@H](C)O)C(=O)N[C@@H](C)C(=O)N[C@@H](CC(N)=O)C(=O)N[C@@H](CCC(N)=O)C(=O)O,/,/,/,/,/,-4.9%
CC(=O)NCCC(=O)Nc1cccc(S(=O)(=O)N(C)c2ccccc2)c1,-9.3%,-15.8%,11.8%,-2.3%,-6.8%[59 µM],5.2%
CCCOc1ccc(-c2c(C(=O)N/N=C/c3cccnc3)nnn2-c2nonc2N)cc1,-29.1%,-3.5%,30.4%,/,13.1%,5.4%
O=C1c2ccccc2C(Nc2cccnc2)N1Cc1ccccc1Cl (stereo unspecified),4.5%,-11.1%,42.7%,0.2%,?,6.6%
CCc1cccc(C)c1NC(=O)CCS(=O)(=O)c1ccc2c(c1)oc(=O)n2C,3.0%[57.1 µM],79.4µM*,?,/,10µM*,/
S=C(NC1CCCCC1)N1CCn2cccc2C1c1ccncc1 (stereo unspecified),50.1µM*,-18.8%,-8.4%,/,?,12.6%
CCCCCOc1ccc(Br)cc1/C(C)=N/NC1=NCCN1,-24.1%,-5.3%[11.4 µM],12.5%,-2.9%,8.91µM*,?
Cc1ccc(N=N/C(=C\O)C(=O)c2ccc(Cl)cc2)cc1,11.2µM*,-34.6%[11.4 µM],?,?,25.1µM*,10.1%
Cc1ccc(CN(C(=O)COc2ccc(C(C)(C)C)cc2)C2CCS(=O)(=O)C2)o1 (stereo unspecified),-30.1%,?,-10.3%,/,-46.1%[59 µM],/
COc1ccc(NC(=O)O/N=C2/CCCc3ccc(OC)cc32)cc1,-1.5%,14.1µM*,-13.4%,-1.7%,18.0%,7.4%
O=C(NCC1CCCCC1)c1cccc(-c2ccc(O)cc2)c1,9.4%,-12.4%,35.7%,/,-4.0%,8.6%
Cc1noc(/C=C/c2cccs2)c1S(=O)(=O)N1CCC(C(=O)NCc2ccccc2Cl)CC1,/,-6.7%,12.5%,/,4.6%[59 µM],/
CCN1CCN(c2cc3c(nn2)Oc2ccccc2N3C)CC1,4.6%,11.5%,14.7%,0.1%,50.1µM*,12.3%
COc1ccccc1N1C(=O)CC(Sc2nc(C)cc(C)n2)C1=O (stereo unspecified),2.3%,-16.3%,31.9%,5.9%[11.4 µM],-6.2%[59 µM],12.7%
CCOc1ccc(C(=O)NC(=S)Nc2ccc(N3CCCCC3)cc2)cc1[N+](=O)[O-],8.91µM*,?,11.2µM*,-22.4%,6.31µM*,20µM*
COc1ccc(NC(=O)c2sc3nc4n(c(=O)c3c2C)CCC4)cc1Cl,-18.2%,-7.6%,53.1%,/,4.9%[59 µM],/
NCCC(O)(P(=O)(O)O)P(=O)(O)O,/,/,/,/,33.0%[59 µM],-2.6%
COc1ccc2nc(N3CCCCC3)c(/C=C3\SC(=S)NC3=O)cc2c1,25.1µM*,28.2µM*,?,?,11.2µM*,-3.8%

# Screening data (PubChem)
